697 NFkB inh: inhibitors of the PMA/ionomycin-induced NF-kB reporter in 697 B cells | 697 B-cell NF-kB luciferase reporter, 16 h | inhibition, % at 4 µM | 0.33% of 330,000 active | AID 435022; in the data active means inhibition above about 35%
Bfl-1 A1 inh: inhibitors of the anti-apoptotic protein A1, read as caspase activation; caspase activation, % (concentration not given with the values); 0.066% of 330,000 active; MEF A1-2A-BIM cells, Caspase-Glo 3/7 luminescence, 3 h; percent of clofoctol response, vehicle zero;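 active means over half of replicate activation scores above 10%, or exactly half above 10 with the replicate mean above 10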
Jurkat NFkB inh: inhibitors of the PMA/ionomycin-induced NF-kB reporter in Jurkat cells | PMA/ionomycin-induced NF-kB luciferase reporter, luminescence | inhibition, % at 4 µM | 0.53% of 330,000 active | AID 435003; in the data active means inhibition above about 50%
Mdm2 MdmX PPI: inhibitors of human Mdm2/MdmX interaction; 3% of 330,000 active; inhibition, % at 8 µM; O15151+Q00987; SaOS-2 split-luciferase Mdm2/MdmX complementation, luminescence;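 active means inhibition of at least 50% at 8 µM in the primary screen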
Target sequence (O15151 whole entry, looked up): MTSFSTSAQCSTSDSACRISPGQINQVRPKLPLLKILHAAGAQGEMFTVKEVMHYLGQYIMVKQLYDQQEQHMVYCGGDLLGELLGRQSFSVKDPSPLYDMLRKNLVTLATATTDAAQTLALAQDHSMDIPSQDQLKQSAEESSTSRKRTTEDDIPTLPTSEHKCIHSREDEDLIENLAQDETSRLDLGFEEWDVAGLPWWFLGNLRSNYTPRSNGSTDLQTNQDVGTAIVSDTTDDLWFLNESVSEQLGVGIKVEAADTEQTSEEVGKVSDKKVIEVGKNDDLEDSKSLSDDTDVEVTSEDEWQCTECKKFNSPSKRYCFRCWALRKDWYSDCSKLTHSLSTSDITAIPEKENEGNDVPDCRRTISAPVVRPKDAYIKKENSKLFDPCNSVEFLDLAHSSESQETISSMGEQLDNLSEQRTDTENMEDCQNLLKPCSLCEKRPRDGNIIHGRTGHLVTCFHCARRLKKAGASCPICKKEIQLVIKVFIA
Target sequence (Q00987 whole entry, looked up): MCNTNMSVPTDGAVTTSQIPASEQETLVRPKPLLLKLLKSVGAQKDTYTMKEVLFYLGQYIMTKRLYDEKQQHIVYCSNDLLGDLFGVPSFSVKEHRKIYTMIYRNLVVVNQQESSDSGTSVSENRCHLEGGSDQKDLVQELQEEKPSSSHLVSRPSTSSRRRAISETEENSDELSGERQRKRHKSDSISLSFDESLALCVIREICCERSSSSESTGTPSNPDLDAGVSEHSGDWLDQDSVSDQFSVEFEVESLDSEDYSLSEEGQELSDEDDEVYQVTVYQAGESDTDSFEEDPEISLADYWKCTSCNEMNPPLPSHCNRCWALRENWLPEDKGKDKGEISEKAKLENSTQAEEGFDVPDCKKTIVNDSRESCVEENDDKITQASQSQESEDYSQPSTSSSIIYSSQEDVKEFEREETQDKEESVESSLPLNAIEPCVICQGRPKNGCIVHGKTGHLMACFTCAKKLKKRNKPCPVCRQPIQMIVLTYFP
NTR1 agonist: activates human neurotensin receptor 1. AID 493036. NTR1-U2OS beta-arrestin-GFP spot imaging, agonist mode. P30989. activation, % at 20 µM. 0.17% of 330,000 active;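 active means activation at or above 40% of the spot to cytoplasm intensity ratio, with at least 20 cells analyzed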;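 further: 0% = DMSO without peptide and 100% = 100 nM NTR1 peptide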
Beta cell apopt: beta cell apoptosis inhibition. protection from apoptosis, % (no concentration beside the values). INS-1E cytokine-induced death, ATP luminescence, 48 h; percent of positive-control rescue, neutral wells zero. 0.8% of 300,000 active;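 active means Every replicate reaches about 75%, or at least half do and their mean reaches it too, limit read from the data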;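 further: 0% = cytokine-treated negative control wells and 100% = positive control rescue; higher means more ATP so stronger rescue from cytokine killing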
Mdm2 MdmX conf: human Mdm2/MdmX binding inhibition, confirmed; shares compounds with Mdm2 MdmX PPI; 55% of 10,000 active; AID 489028; luminescent assay; inhibition, % at 8 µM; in the data active means inhibition above about 40%
FLuc counter: counter-screen for Mdm2/MdmX inhibitors: full-length luciferase | SaOS-2 full-length luciferase counterscreen, luminescence | shares compounds with Mdm2 MdmX PPI | AID 504607 | 77% of 6,200 active | inhibition, % at 8 µM;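 active means mean inhibition at 8 µM reaching about 37%, which flags the compound as non-specific, limit read from the data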;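 further: p53-null SaOS-2 cells with luciferase driven by a doxycycline-inducible promoter; compound on cells about two nights before reading with doxycycline added after day one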
* marks the source's active call; other numbers are inactive results; ? = inconclusive; nt = no result shown. Most compounds without a hit are left out; they make up all but 3.8% or so of the library.

SMILES	697 NFkB inh	Bfl-1 A1 inh	Jurkat NFkB inh	Mdm2 MdmX PPI	NTR1 agonist	Beta cell apopt	Mdm2 MdmX conf	FLuc counter
C=CCOC(=O)C1=C[C@H](c2ccc(Br)cc2)C[C@H](OCc2ccc(CO)cc2)O1	21	0	-10	-22	13	-8	nt	nt
CCCCc1nc2cc(C(=O)N(C)C3CCOCC3)ccc2o1	-148	-4	-77	-32	0	-5	nt	nt
CC(C)(C)c1nc2ccccc2c2nnc(SCC(=O)Nc3nc4ccccc4s3)n12	-23	0	6	18	9	0	nt	nt
O=C1c2cccc3c([N+](=O)[O-])ccc(c23)C(=O)N1CCc1ccccn1	6	0	29	96*	6	-5	9	nt
Cn1c(C=O)c(C#CC(C)(C)O)c2ccccc21	10	-2	-13	30	2	-8	nt	nt
COc1ccc(OC)c(N=c2oc3c(OC)cccc3cc2C(=O)NCc2ccco2)c1	24	nt	18	43	5	5	nt	nt
Cc1ccn2cc(CNS(=O)(=O)c3ccc4ccccc4c3)nc2c1	-10	1	1	17	0	-5	nt	nt
O=C(Nc1cccc(Cl)c1)c1cccc(Oc2ccc([N+](=O)[O-])cc2Cl)c1	-20	-1	-17	61*	4	1	11	nt
COc1ccc(CCNC(=O)C(=O)NCC2CCCN2S(=O)(=O)c2ccccc2)cc1OC (centres undefined)	5	0	10	52*	0	-4	26	nt
CCOc1ccc(C(=O)Nc2ccc3nc(N4CCN(CC)CC4)cc(C)c3c2)cc1	-16	0	-14	55*	5	14	38	60*
CN(C)C(CNc1ccc(C(F)(F)F)cc1[N+](=O)[O-])c1ccccc1 (centres undefined)	-3	1	-13	15	1	1	nt	nt
COc1cc(OC)c2ccc(=O)oc2c1C(CCN1CCCC(C)C1)c1ccc(N(C)C)cc1 (centres undefined)	-5	1	-4	0	-4	-3	nt	nt
CCCC(NCC(O)COc1ccc(-c2ccccc2)cc1)c1ccccc1 (centres undefined)	0	0	18	100*	22	-3	56*	60*
Cc1cccc(Cn2cc(/C=C/[N+](=O)[O-])c3ccccc32)c1	6	1	16	58*	19	-1	15	nt
O=C1NCCc2c1[nH]c1c(Cl)ccc(Cl)c21	-24	0	-5	77*	-1	-17	63*	48*
CCOc1ccccc1CNc1ncnc2ccc(-c3c(C)noc3C)cc12	12	1	8	79*	3	35	54*	43*
Cc1cc(S(=O)(=O)c2ccc([N+](=O)[O-])cn2)ccc1Br	-35	0	2	99*	4	17	99*	39*
CCOC(=O)c1sc(NC(=O)c2cccc(S(=O)(=O)N3CCc4ccccc43)c2)c(C#N)c1C	-11	-1	4	89*	8	73	30	nt
Cc1ccc2nc(-c3ccc(NC(=S)NC4CC(C)(C)NC(C)(C)C4)cc3)sc2c1	-134	0	-63	99*	-2	0	-35	nt
COc1cccc(N2CCN(S(=O)(=O)c3cc4c(cc3C)N(C)CCO4)CC2)c1	-9	0	2	17	-1	0	nt	nt
Cc1ccc2nc(N(CCCN(C)C)C(=O)c3ccc(S(=O)(=O)N4CCOCC4)cc3)sc2c1	5	0	-7	24	0	5	nt	nt
Cc1ccc(Cn2ccc(NC(=O)c3nn(C)cc3[N+](=O)[O-])n2)cc1	-2	-1	16	59*	6	-25	63*	68*
O=C(COC(=O)[C@@H]1CCCN1C(=O)c1cccs1)Nc1cccc(Cl)c1	-6	0	1	-19	4	-2	nt	nt
NC(=O)c1ccc(NC(=O)COC(=O)c2cc3ccccc3cc2O)cc1	9	-1	-1	54*	1	-3	-10	nt
O=C(Nc1cccnc1Cl)c1cc([N+](=O)[O-])ccc1Cl	-35	-1	-38	31	0	0	nt	nt
SMILES	697 NFkB inh	Bfl-1 A1 inh	Jurkat NFkB inh	Mdm2 MdmX PPI	NTR1 agonist	Beta cell apopt	Mdm2 MdmX conf	FLuc counter
O=C(NCCOc1ccccc1Cl)c1cccc2c1C(=O)c1ccc(Cl)cc1S2(=O)=O	5	1	4	59*	0	6	-3	nt
O=C(N/N=C/c1ccccc1)c1ccc2c(c1)OCO2	-103	-7	-83	-74	2	0	nt	nt
COc1cc(/C=C2/SC(=O)N(Cc3ccccc3Cl)C2=O)ccc1OCc1ccncc1	6	1	15	51*	4	3	20	nt
O=C(CCNC(=O)c1ccc(Br)cc1)NCC1COc2ccccc2O1 (centres undefined)	-13	1	-9	-22	0	nt	nt	nt
CCN(CC)c1ccc(/C=C(/C#N)c2nc3ccccc3[nH]2)c(OC(C)C)c1	-132	-1	-58	80*	-2	40	77*	88*
COc1ccc(CCn2c(C)cc(C(=O)CSc3nnnn3-c3ccccc3)c2C)cc1OC	22	-1	5	59*	2	nt	7	nt
Cc1nc(NCc2ccc3c(c2)OCO3)c2nnn(Cc3ccccc3)c2n1	1	-1	1	77*	2	36	38	67*
CN(CC(=O)Nc1cccc(F)c1)C(=O)CSc1ccccc1F	11	0	8	1	-2	-7	nt	nt
N#Cc1ccc(CN2CCN(C(=O)c3ccc(S(=O)(=O)N4CCCCCC4)cc3)CC2)cc1	-23	0	24	-2	-2	3	nt	nt
COc1ccccc1OCC(=O)/C=C1/N(C)c2ccccc2C1(C)C	-1	1	17	15	4	26	nt	nt
COc1ccc(NCc2nnc(SCC(=O)Nc3nc(-c4ccccc4)cs3)n2-c2ccccc2)cc1	-28	0	18	49	4	?	nt	nt
FC(F)(F)c1ccc(C2[C@H]3CN(Cc4ccc(-c5ccccc5)cc4)[C@H](c4ccccc4)C34CC2(c2cccnc2)C4)cc1 (some centres undefined)	-4	0	8	54*	1	6	38	58*
Cc1c(C(=O)NNC(=S)NCc2ccc(Cl)cc2)oc2ccccc12	6	0	-11	-2	2	5	nt	nt
COc1ccc2cc3cc(C(=O)N(C)C4CCCCC4)oc3nc2c1	-213	1	-136	-151	9	11	nt	nt
Oc1ccc(/C=N/Nc2cc(N3CCOCC3)nc(N3CCOCC3)n2)cc1O	-27	1	-8	-26	1	6	nt	nt
COc1cc(NC(=O)c2ccc(Br)cc2)ccc1NC(=O)c1cc2ccccc2o1	-17	1	11	31	-1	-6	nt	nt

Source: PubChem
